What all share (design): scale not given: direction of the effect not stated beside the values
For assay [1], the target named is Protein translocase subunit SecA (Escherichia coli (strain K12)) (UniProt P10408). The experiment in a line: Assay to Identify E. coli SecA ATPase Inhibitors. The format is functional. The note with it: 30 µM.
Assay [2] deals with T1, Ubiquitin-activating enzyme e1, putative (Leishmania donovani (strain BPK282A1)) (UniProt E9BSI1).
T1 sequence (whole entry): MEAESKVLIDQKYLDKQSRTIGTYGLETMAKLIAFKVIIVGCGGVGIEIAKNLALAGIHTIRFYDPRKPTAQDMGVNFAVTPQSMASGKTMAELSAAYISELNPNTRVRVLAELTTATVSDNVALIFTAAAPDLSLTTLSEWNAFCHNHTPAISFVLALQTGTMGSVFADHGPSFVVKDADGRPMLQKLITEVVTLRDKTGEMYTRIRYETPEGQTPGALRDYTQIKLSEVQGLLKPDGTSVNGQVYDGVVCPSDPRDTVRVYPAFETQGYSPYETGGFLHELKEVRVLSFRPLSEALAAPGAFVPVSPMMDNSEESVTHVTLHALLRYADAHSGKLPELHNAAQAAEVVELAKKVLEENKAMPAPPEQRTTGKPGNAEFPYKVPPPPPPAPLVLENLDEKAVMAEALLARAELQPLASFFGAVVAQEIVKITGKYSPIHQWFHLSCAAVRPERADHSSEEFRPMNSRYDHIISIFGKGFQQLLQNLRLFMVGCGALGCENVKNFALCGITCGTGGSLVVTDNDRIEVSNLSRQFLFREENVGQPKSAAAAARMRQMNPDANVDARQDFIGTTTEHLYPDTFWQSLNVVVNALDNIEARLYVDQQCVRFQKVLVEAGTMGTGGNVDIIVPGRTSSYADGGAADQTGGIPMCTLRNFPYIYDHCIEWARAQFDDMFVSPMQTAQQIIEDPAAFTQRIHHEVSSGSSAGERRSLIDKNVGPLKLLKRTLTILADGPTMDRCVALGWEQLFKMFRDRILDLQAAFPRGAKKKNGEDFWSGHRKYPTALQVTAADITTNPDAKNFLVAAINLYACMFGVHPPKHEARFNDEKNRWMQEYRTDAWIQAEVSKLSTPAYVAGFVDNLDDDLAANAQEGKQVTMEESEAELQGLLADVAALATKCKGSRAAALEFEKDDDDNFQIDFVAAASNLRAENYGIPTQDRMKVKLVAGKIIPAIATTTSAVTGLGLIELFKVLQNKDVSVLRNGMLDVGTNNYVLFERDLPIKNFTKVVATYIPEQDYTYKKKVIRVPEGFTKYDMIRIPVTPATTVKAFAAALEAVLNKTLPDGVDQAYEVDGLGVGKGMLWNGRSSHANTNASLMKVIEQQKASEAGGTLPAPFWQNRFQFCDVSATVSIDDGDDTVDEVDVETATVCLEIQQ
The experiment in a line: Leishmania donovani Ubiquitin Activating Enzyme (LdE1). The format is functional. The note with it: 30 µM.

The target in assay [3] is AMP-activated protein kinase, AMPK (Homo sapiens) (UniProt P54646+O43741+P54619+Q9UGJ0+Q9Y478+Q13131+Q9UGI9). The experiment in a line: AMP-dependent Kinase enzyme assay. An in vitro enzyme assay that detects ADP turnover that is directly proportional to AMPK activity. This uses naive AMPK that is activated during the assay with MK-8722. The format is functional. Conditions: 30 µM.

The target of assay [4] is Sialic acid-binding Ig-like lectin 9 (Homo sapiens) (UniProt Q9Y336). In words: Hs-Siglec9 ALPHAscreen SOP 20170721. Conditions: 10 µM.
The test system of another assay is Trypanosoma cruzi. The experiment in a line: Trypanosoma cruzi phosphomannomutase and mannose-1-phosphate guanylyltransferase assay. The note with it: 10 µM. The format is functional.
The target in assay [5] is T2, Arginase-2, mitochondrial (Homo sapiens) (UniProt P78540).
T2 sequence (whole entry): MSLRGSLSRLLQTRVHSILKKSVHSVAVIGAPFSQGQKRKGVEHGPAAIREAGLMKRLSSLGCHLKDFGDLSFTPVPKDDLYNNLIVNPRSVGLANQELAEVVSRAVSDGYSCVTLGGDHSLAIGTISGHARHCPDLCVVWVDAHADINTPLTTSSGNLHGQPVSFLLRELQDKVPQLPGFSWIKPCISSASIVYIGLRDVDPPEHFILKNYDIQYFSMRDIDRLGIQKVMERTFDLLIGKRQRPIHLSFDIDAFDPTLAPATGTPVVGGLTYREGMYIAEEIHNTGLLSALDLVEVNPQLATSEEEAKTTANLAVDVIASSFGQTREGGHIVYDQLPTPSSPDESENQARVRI
In words: in vitro enzyme assay to detect the production of urea directly proportional to the activity of Arginase II. Further: in the data most compounds retested in dose-response had high values. In kind it is functional. The note with it: 33.3 µM.

Assay [6] concerns the target T3, Proteasome subunit beta (Trypanosoma cruzi) (UniProt O96673).
T3 sequence (whole entry): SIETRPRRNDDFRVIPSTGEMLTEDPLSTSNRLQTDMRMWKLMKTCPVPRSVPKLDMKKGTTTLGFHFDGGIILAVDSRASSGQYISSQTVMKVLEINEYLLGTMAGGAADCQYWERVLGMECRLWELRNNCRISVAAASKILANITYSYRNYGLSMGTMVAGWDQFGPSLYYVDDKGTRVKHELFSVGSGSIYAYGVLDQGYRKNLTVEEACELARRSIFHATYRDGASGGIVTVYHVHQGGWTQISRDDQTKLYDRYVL
In words: Trypanosoma cruzi proteasome chymotrypsin-like activity (TcProtChymo) assay. Further: in the data most compounds retested in dose-response had high values. In kind it is functional. Conditions: 9.37 µM.

The species named for a further assay is Homo sapiens. In words: To identify inhibition of the IFN signalling (Jak-Stat) pathway via expression of an eGFP reporter gene under the control of an IFN-stimulated response element (ISRE) containing MxA promoter. The format is functional. Conditions: 30 µM.
In assay [7] the target is T4, Tyrosyl-tRNA synthetase, putative (Trypanosoma cruzi (strain CL Brener)) (UniProt Q4DSP6).
T4 sequence (whole entry): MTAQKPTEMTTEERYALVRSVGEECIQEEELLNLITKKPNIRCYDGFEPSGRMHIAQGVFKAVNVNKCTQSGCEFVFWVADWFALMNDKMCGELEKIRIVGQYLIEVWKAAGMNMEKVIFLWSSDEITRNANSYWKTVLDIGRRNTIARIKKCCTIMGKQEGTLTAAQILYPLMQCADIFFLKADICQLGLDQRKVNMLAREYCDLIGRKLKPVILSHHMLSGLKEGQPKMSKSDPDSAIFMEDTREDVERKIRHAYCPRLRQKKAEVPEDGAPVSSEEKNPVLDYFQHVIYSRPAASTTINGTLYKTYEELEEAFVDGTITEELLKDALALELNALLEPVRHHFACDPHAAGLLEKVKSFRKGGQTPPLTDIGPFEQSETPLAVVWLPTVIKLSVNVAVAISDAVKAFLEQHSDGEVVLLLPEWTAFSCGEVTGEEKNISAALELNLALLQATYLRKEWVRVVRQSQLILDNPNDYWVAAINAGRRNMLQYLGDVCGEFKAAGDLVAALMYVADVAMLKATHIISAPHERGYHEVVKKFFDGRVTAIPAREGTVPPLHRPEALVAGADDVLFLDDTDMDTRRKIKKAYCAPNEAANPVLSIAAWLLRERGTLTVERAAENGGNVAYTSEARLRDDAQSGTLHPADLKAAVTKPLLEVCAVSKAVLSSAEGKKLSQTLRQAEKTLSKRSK
The experiment in a line: Trypanosoma cruzi tyrosyl tRNA synthetase (TcYRS) _High Tyrosine SOP. Further: in the data most compounds retested in dose-response had high values. In kind it is functional. Conditions: 30 µM.

Assay [8] has as its target T4, Tyrosyl-tRNA synthetase, putative (Trypanosoma cruzi (strain CL Brener)). In words: Trypanosoma cruzi tyrosyl tRNA synthetase (TcYRS) SOP. In kind it is functional. The note with it: 30 µM.
Assay [9] addresses Chromo domain-containing protein 1 (Saccharomyces cerevisiae (strain ATCC 204508 / S288c) (Baker's yeast)) (UniProt P32657). In words: ScCHD-1 Enzyme Inhibition Assay. Further: in the data most compounds retested in dose-response had high values. The format is functional. The note with it: 30 µM.

For some of these results: Entries with a potency or affinity are not part of this list.

Protein translocase subunit SecA (Escherichia coli (strain K12)), sequence (P10408 whole entry): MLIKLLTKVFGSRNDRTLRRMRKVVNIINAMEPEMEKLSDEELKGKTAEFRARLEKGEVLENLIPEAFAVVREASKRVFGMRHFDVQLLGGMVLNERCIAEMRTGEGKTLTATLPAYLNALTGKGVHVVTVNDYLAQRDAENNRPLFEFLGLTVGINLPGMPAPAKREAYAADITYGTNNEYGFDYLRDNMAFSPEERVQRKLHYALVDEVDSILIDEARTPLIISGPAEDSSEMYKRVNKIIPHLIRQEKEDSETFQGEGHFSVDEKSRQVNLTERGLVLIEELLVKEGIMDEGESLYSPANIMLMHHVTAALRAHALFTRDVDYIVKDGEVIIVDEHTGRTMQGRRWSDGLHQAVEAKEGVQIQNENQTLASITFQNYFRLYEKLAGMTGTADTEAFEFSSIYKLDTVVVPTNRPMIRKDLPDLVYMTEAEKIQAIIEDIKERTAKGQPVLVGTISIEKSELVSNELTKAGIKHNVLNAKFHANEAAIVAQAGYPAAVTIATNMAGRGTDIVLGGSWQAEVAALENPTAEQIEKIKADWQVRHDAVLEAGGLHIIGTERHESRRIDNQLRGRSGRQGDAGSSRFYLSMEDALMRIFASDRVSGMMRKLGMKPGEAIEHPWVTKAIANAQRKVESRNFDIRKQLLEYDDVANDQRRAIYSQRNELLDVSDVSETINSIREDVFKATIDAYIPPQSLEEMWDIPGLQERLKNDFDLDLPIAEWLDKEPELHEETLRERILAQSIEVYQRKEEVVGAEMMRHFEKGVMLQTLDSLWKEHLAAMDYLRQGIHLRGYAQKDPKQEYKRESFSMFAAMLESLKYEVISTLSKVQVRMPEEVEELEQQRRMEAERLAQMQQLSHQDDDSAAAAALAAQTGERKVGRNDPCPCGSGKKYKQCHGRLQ
Sialic acid-binding Ig-like lectin 9 (Homo sapiens), sequence (Q9Y336 whole entry): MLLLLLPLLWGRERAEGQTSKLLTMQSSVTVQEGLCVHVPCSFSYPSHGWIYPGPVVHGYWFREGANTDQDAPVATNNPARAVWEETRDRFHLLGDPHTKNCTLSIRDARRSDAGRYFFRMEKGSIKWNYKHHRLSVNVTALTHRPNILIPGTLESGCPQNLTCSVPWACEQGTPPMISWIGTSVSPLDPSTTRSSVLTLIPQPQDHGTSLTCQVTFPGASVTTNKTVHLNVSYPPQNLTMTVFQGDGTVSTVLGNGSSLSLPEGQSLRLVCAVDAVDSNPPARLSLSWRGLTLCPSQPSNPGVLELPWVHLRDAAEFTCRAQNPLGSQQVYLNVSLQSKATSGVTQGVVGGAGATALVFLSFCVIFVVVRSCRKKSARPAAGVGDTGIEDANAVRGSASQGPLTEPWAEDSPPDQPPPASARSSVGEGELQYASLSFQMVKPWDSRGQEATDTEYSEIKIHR
Chromo domain-containing protein 1 (Saccharomyces cerevisiae (strain ATCC 204508 / S288c) (Baker's yeast)), sequence (P32657 whole entry, the tested form may be a part): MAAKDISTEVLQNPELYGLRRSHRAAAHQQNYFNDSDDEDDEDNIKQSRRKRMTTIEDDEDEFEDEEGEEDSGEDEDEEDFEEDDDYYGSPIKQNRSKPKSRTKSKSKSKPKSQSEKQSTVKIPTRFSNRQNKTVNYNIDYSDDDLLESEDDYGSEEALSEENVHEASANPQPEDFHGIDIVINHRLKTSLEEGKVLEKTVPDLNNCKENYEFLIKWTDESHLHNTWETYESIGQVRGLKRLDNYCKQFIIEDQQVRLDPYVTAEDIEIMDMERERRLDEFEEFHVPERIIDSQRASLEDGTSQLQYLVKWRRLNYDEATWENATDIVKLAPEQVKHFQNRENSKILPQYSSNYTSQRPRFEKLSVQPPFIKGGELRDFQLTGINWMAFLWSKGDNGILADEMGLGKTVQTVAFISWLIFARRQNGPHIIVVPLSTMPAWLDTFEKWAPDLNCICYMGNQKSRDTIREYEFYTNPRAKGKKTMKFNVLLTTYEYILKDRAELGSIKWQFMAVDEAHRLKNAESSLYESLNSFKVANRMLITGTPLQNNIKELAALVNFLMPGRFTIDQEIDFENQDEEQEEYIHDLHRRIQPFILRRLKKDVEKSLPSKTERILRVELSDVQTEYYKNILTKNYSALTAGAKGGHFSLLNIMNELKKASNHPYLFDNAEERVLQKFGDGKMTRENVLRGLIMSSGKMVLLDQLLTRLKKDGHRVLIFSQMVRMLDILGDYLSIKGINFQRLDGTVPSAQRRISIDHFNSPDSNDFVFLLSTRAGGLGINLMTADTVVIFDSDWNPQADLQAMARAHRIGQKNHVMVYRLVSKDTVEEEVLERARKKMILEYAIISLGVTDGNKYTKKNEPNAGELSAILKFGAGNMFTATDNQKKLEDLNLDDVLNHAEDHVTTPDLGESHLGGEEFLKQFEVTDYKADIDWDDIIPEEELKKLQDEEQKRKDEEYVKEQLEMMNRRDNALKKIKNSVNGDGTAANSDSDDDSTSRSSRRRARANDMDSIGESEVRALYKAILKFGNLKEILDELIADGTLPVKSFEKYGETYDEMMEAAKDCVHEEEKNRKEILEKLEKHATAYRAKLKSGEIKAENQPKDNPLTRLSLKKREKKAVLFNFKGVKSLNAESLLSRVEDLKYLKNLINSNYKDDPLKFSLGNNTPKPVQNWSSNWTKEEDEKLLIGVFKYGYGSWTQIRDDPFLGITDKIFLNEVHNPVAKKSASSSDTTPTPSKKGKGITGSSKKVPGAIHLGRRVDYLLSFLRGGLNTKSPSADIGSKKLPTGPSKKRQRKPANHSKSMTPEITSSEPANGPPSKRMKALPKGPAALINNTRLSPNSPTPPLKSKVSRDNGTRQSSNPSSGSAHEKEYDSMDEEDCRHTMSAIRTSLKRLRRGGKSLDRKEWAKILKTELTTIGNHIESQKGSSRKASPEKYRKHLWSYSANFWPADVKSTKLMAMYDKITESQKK

For the compound `Cc1cc(C)n(CCC(=O)N2CCC(c3nc(C(C)C)no3)CC2)n1`, the Percent Effect in [1] is -2.78%; in [2] it was 20.8%; in [3], 4.41%; in assay [4], 11.6%; in the assay on Trypanosoma cruzi it was 5.8%; in assay [5], -40%. In addition, the Percent Effect in assay [6] was 16.5%; in the assay listed under Homo sapiens it was -3.55%; in [7], 6.45%; in assay [8], 18.5%; in assay [9] it was -7.45%.
Take `CC(CNC(=O)N1CCSCC1)Cc1cccs1` (stereo unspecified): the Percent Effect in assay [1] is -4.11%; in [2], 0%; in [3] it was 0.113%; in assay [4], -1.72%; in the assay with Trypanosoma cruzi it was -0.195%; in assay [5], -2.08%. The Percent Effect in assay [6] is 5.83%; in the assay listed under Homo sapiens it was 1.53%; in assay [7] it was 4.95%; in assay [8], 6.1%; in assay [9], -3.96%.
For `NCCn1nc(C2CCN(Cc3ccc(Cl)c(Cl)c3)C2)c2nccnc21` (stereo unspecified), the Percent Effect in [1] is -3.22%; in assay [2] it was -14.9%; in assay [3], 7.43%; in assay [4] it was 0.383%; in the assay with Trypanosoma cruzi, 2.37%; in assay [5] it was -4.41%. Also, the Percent Effect was 8.74% in assay [6]; 7.68% in the assay filed under Homo sapiens; 1.07% in assay [7]; -1.3% in assay [8]; -23.3% in [9].
`Cn1cc(CNc2ncnc3c2CCN(Cc2ccsc2)CC3)cn1`: the Percent Effect was -6.16% in assay [1]; 13.3% in assay [2]; -5.59% in [3]; 29.3% in assay [4]; 4.97% with Trypanosoma cruzi; 7.29% in assay [5]. In addition, the Percent Effect in [6] was 17.1%; in the assay listed under Homo sapiens, -4.35%; in assay [7] it was 4.92%; in assay [8], 16.1%; in assay [9] it was -0.968%.
For `Cc1cccc(CNCc2c(C(C)C)nn(C)c2N2CCOCC2)n1`, the Percent Effect in assay [1] is -1.17%; in assay [2] it was 5.48%; in assay [3], -18.3%; in assay [4] it was -6.47%; with Trypanosoma cruzi, -1.57%; in assay [5] it was -8.64%. The Percent Effect in assay [6] is 5.68%; in the assay listed under Homo sapiens, -8.24%; in assay [7] it was 2.15%; in [8] it was 5%; in assay [9], -2.13%.
On to `CNC(=O)Cc1ccc(NC(=O)NC(C)C(C)C)cc1` (stereo unspecified), for which the Percent Effect in assay [1] is -2.02%; in [2], 10.5%; in [3] it was 3.68%; in assay [4], 1.41%; in the assay with Trypanosoma cruzi it was 1.66%; in assay [5] it was 0%. Further, the Percent Effect in assay [6] is 8.53%; in the assay filed under Homo sapiens it was -8.18%; in assay [7] it was 4.25%; in assay [8] it was 15.6%; in assay [9] it was -3.23%.
On to `Cc1nccn1CCC1CCCCN1Cc1ccncc1` (stereo unspecified), for which the Percent Effect in assay [1] is -5.73%; in [2] it was 8%; in assay [3], -13%; in assay [4], -0.0054%; in the assay on Trypanosoma cruzi it was -2.63%; in assay [5] it was 0.521%. In addition, the Percent Effect was 13.8% in [6]; 25.9% in the assay listed under Homo sapiens; 2.73% in assay [7]; 13.6% in assay [8]; -6.06% in [9].
For the compound `CCCc1n[nH]c(C2CN(C(=O)c3cc(F)ccc3OC)CCO2)n1` (stereo unspecified), the Percent Effect in [1] is -5.9%; in [2], 7.89%; in assay [3] it was -0.379%; in assay [4] it was 3.53%; with Trypanosoma cruzi, 2.33%; in assay [5] it was -2.52%. In addition, the Percent Effect in assay [6] was 3.3%; in the assay listed under Homo sapiens, -17.2%; in [7] it was 6.4%; in [8], 11.1%; in assay [9] it was -4.7%.
Regarding `Cc1cc(N(C)Cc2cc(C)on2)n2nc(C)c(C)c2n1`, the Percent Effect is 1.74% in [1]; 4.17% in assay [2]; -0.739% in assay [3]; -6.39% in assay [4]; -6.71% in the assay with Trypanosoma cruzi; 1.32% in [5]. The Percent Effect in assay [6] was 11.4%; in the assay listed under Homo sapiens, 10.3%; in [7] it was 2.1%; in assay [8], 7.69%; in assay [9] it was -5.04%.
For `O=C(CN1C=Nc2ccccc2S1(=O)=O)NCCc1cccs1`, the Percent Effect is -6.39% in [1]; 13.2% in [2]; -6.07% in [3]; 5.67% in assay [4]; 3.08% in the assay with Trypanosoma cruzi; 5.04% in assay [5]. Besides, the Percent Effect in [6] is 9.56%; in the assay filed under Homo sapiens, 5.08%; in assay [7], 8.37%; in assay [8], 25.9%; in assay [9] it was -10.2%.
As to `CC(C)N(C)C(=O)C1=NOC2(CCN(C(=O)c3ccc(Cl)cc3)C2)C1` (stereo unspecified), the Percent Effect in [1] was -0.137%; in assay [2] it was 5.48%; in assay [3] it was 1.89%; in assay [4] it was 5.19%; with Trypanosoma cruzi it was -7.54%; in [5], -1.6%. Further, the Percent Effect was 17.6% in assay [6]; 27.1% in the assay listed under Homo sapiens; 8.33% in [7]; 8.64% in [8]; -3.93% in assay [9].

For the origin of these results see ChEMBL document CHEMBL3988442, “University of Dundee, Small-Polar-MMV Screening Library” (2021).
